The results in this text go back to PubChem BioAssay.

The target of test [1] is Cell division control protein 42 homolog (Homo sapiens) (UniProt P60953). The test can be described thus: activated mutant Cdc42 GTP-binding inhibitors, dose response, biochemical, multiplex bead flow cytometry, Bodipy-FL-GTP (AID 1333;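 active means fitted half-maximal concentration within the tested dose range, moderate curve steepness, a statistically real signal drop, and little compound fluorescence or tag-binding interference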). (Flow cytometry measures light scatter and fluorescence of single cells or particles in a stream.)
The target is the same in test [2]. The test is described as follows: wildtype Cdc42 GTP-binding inhibitors, dose response, biochemical, multiplex bead flow cytometry, Bodipy-FL-GTP (AID 1334;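 active means fitted half-maximal concentration within the tested range, moderate curve steepness, significant signal drop, and little compound fluorescence or bead-linkage interference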). As to conditions: bead-based flow cytometry, Bodipy-FL-GTP binding to GST-Cdc42; at 100 µM (top of the series) unless noted.
Test [3] has as its target GTPase HRas (Homo sapiens) (UniProt P01112). The test can be described thus: inhibitors of GTP binding to wildtype Ras, dose response, biochemical, multiplex bead flow cytometry (AID 1335;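 active means fitted half-maximal concentration within 10 nM to 100 µM, steepness 0.5 to 2, significant signal drop, low assay interference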). As to conditions: bead-based flow cytometry, Bodipy-GTP binding to GST-Ras; at 100 µM (top of the series) unless noted.
In test [4] the test system is Ras-related protein Rab-7a (dog), GTP binding. The test can be described thus: Rab7 GTP binding inhibitors, potency, dose response, biochemical, wildtype, multiplex bead flow cytometry (AID 1336; call rule not given here).
In test [5] the target is Ras-related C3 botulinum toxin substrate 1 (Homo sapiens) (UniProt P63000). The test can be described thus: wildtype Rac1 GTP binding inhibitors, dose response, biochemical, multiplex bead flow cytometry (AID 1340). As to conditions: GST-Rac1 beads, Bodipy-FL-GTP binding; at 100 µM (top of the series) unless noted.
Test [6] deals with GTPase HRas (Homo sapiens) (UniProt P01112). The test is described as follows: activated Ras mutant GTP binding inhibitors, dose response, biochemical, multiplex bead flow cytometry (AID 1341;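 active means dose-response curve with midpoint inside the tested range, moderate steepness, significant amplitude and little compound fluorescence or bead-attachment interference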;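 further: GST-tagged constitutively activated Ras mutant immobilized on beads and multiplexed with other GTPases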).

The structures appear in SMILES notation. For part of these data: Results with a measured potency or affinity are listed apart. Activity calls are given as the source filed them.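 How the source made its calls, unless noted: active means dose curve with midpoint inside tested range, moderate steepness, plateau gap beyond fit error, low compound glow and bead-link interference; inactive means the rest.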

GTPase HRas (Homo sapiens), sequence (P01112 whole entry, looked up): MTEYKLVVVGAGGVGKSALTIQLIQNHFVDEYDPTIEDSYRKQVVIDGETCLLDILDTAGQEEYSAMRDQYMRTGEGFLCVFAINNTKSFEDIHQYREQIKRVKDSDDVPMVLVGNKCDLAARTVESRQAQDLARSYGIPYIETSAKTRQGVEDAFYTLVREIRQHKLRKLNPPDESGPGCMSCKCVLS
Cell division control protein 42 homolog (Homo sapiens), sequence (P60953 whole entry, looked up): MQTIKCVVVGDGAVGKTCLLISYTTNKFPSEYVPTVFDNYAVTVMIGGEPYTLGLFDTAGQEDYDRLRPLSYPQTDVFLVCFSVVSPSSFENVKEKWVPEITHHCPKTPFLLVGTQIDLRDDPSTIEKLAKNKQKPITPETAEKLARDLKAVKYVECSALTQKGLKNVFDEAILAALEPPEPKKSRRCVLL

With `O=c1c2ccccc2nc2c3ccccc3c(NCc3cccnc3)nn12`, the outcome in test [1], in test [4] and in test [6] was inactive. In addition, in test [2], the fluorescence, percent of control (lower = inhibition) came to 27.9%. Moreover, the GTP binding, percent of control in test [3] worked out at 71.5%. For the same molecule, the GTP binding signal, raw median fluorescence (lower = inhibition) (MCF (arbitrary fluorescence units)) in test [5] is 157.
Take `COc1ccc(OC)c(/C=N/NC(=O)c2ccc(Cn3cc([N+](=O)[O-])cn3)o2)c1`: the result in test [1], in test [4] and in test [6] was inactive. In test [2], the fluorescence, percent of control (lower = inhibition) came to 30.5%. This molecule also showed a GTP binding, percent of control in test [3] of 66.3%. For the same molecule, the GTP binding signal, raw median fluorescence (lower = inhibition) (MCF (arbitrary fluorescence units)) in test [5] was determined as 159.
For `CCCc1cc(-n2ccnc2)n2c(nc3ccccc32)c1C#N`, the result in test [1], in test [4] and in test [6] was inactive. Further, the fluorescence, percent of control (lower = inhibition) in test [2] was found to be 172%. Besides, the GTP binding, percent of control in test [3] was 195%. Also, the GTP binding signal, raw median fluorescence (lower = inhibition) (MCF (arbitrary fluorescence units)) in test [5] amounted to 212.
Take `O=c1c2ccccc2nc2c3ccccc3cnn12`: the molecule was called inactive in test [1], in test [4] and in test [6]. Further, the fluorescence, percent of control (lower = inhibition) in test [2] amounted to 46.9%. The molecule further displayed a GTP binding, percent of control in test [3] of 88.4%. Besides, in test [5], the GTP binding signal, raw median fluorescence (lower = inhibition) (MCF (arbitrary fluorescence units)) came to 175.
As for `COC(=O)C1=C(C)NC(=O)/C1=C\c1cc(C)n(-c2c(C)cccc2C)c1C`, the call in test [1], in test [4] and in test [6] was inactive. In addition, the fluorescence, percent of control (lower = inhibition) in test [2] was 37%. In test [3], this molecule gave a GTP binding, percent of control of 84.9%. In addition, the GTP binding signal, raw median fluorescence (lower = inhibition) (MCF (arbitrary fluorescence units)) in test [5] was found to be 308.
With `Cc1nc(-c2cnn(-c3ccccc3)c2)c2cc(C)oc2n1`, the outcome in test [1], in test [4] and in test [6] was inactive. Moreover, in test [2], the fluorescence, percent of control (lower = inhibition) stood at 61.7%. In addition, the GTP binding, percent of control in test [3] is 140%. The same molecule showed a GTP binding signal, raw median fluorescence (lower = inhibition) (MCF (arbitrary fluorescence units)) in test [5] of 140.
On to `CCOc1cc(C2c3c(-c4ccccc4)n[nH]c3C(=O)N2c2ccc(C(=O)O)cc2)ccc1O` (stereo not given), for which the molecule was called inactive in test [1], in test [4] and in test [6]. For the same molecule, the fluorescence, percent of control (lower = inhibition) in test [2] turned out to be 29%. The same molecule yielded a GTP binding, percent of control in test [3] of 79.3%. The molecule further returned a GTP binding signal, raw median fluorescence (lower = inhibition) (MCF (arbitrary fluorescence units)) in test [5] of 95.9.
In the case of `CCOc1ccc(-n2nc3c(SCCN4CCCC4)nnc(C)c3c2C)cc1`, the call in test [1], in test [4] and in test [6] was inactive. The fluorescence, percent of control (lower = inhibition) in test [2] came to 57.3%. Moreover, the GTP binding, percent of control in test [3] was 71.4%. Besides, the GTP binding signal, raw median fluorescence (lower = inhibition) (MCF (arbitrary fluorescence units)) in test [5] is 230.
In the case of `CC1CN(C(=O)c2cccc(S(=O)(=O)Nc3cc(Cl)ccc3Cl)c2)CC(C)O1` (stereo not given), the molecule was called inactive in test [1], in test [4] and in test [6]. Besides, the fluorescence, percent of control (lower = inhibition) in test [2] was 26.5%. This molecule also showed a GTP binding, percent of control in test [3] of 65.8%. The molecule further returned a GTP binding signal, raw median fluorescence (lower = inhibition) (MCF (arbitrary fluorescence units)) in test [5] of 168.
As to `Cc1cccc(/C=N/N(CCO)C2=NS(=O)(=O)c3ccccc32)c1`, the outcome in test [1], in test [4] and in test [6] was inactive. In test [2], the fluorescence, percent of control (lower = inhibition) was determined as 28.3%. Also, in test [3], the GTP binding, percent of control stood at 67.6%. The GTP binding signal, raw median fluorescence (lower = inhibition) (MCF (arbitrary fluorescence units)) in test [5] is 139.
Consider `CN(C)c1ccc(/C=C/c2ccc3c4ccccc4ccc3[n+]2-c2ccccc2)cc1`, for which the molecule was called inactive in test [1], in test [4] and in test [6]. For the same molecule, the fluorescence, percent of control (lower = inhibition) in test [2] is 40%. In test [3], this molecule registered a GTP binding, percent of control of 69.7%. In test [5], this molecule displayed a GTP binding signal, raw median fluorescence (lower = inhibition) (MCF (arbitrary fluorescence units)) of 236.
With `Cc1ccc(C)c(OCCSc2nc3ccccc3n2CC(=O)O)c1`, the molecule was classed as inactive in test [1], in test [4] and in test [6]. In addition, the fluorescence, percent of control (lower = inhibition) in test [2] was 59.6%. Also, the GTP binding, percent of control in test [3] is 88.1%. The GTP binding signal, raw median fluorescence (lower = inhibition) (MCF (arbitrary fluorescence units)) in test [5] was found to be 29.2.
For `Cc1ccc(C(=O)O)c(OCCc2c(C)cccc2C)n1`, the call in test [1], in test [4] and in test [6] was inactive. Besides, the fluorescence, percent of control (lower = inhibition) in test [2] was 64.4%. Moreover, in test [3], the GTP binding, percent of control turned out to be 224%. This molecule also displayed a GTP binding signal, raw median fluorescence (lower = inhibition) (MCF (arbitrary fluorescence units)) in test [5] of 57.
For the molecule `COc1cccc(/C=N/Nc2nn3cnnc3c3ccccc23)c1O`, the molecule was called inactive in test [1], in test [4] and in test [6]. Moreover, in test [2], the fluorescence, percent of control (lower = inhibition) worked out at 35.9%. In test [3], this molecule registered a GTP binding, percent of control of 44.6%. In test [5], this molecule showed a GTP binding signal, raw median fluorescence (lower = inhibition) (MCF (arbitrary fluorescence units)) of 126.
Consider `CN(C)S(=O)(=O)c1ccc(C(=O)NNc2nc(-c3ccccc3)c3cc(Br)ccc3n2)cc1`, for which the molecule was classed as inactive in test [1], in test [4] and in test [6]. Also, the fluorescence, percent of control (lower = inhibition) in test [2] is 31.2%. In test [3], this molecule displayed a GTP binding, percent of control of 71.7%. Besides, in test [5], the GTP binding signal, raw median fluorescence (lower = inhibition) (MCF (arbitrary fluorescence units)) was 166.
